# Reference: publication PMC11062922 (Nature Chemical Biology, 2023)
# Like-named read-outs stand apart in the source and are kept apart here.
# Tests used:
# Parameters in all cases: species or system human, MV4-11 + K-562 + COLO205 + SK-N-BE2 + OVCAR-8
# [1] = tested on: CAMK4; conditions: read-out: apparent Kd; compound concentrations: 100 nM and 1000 nM (sheet 'Samples'), CATDS: 0.39593568375035498; n = 1
# [2] = tested on: CDC42BPG; conditions: read-out: apparent Kd, n = 1
# [3] = tested on: CDC42BPA; conditions: read-out: apparent Kd; compound concentrations:100 nM and 1000 nM (sheet 'Samples'); n = 1
# [4] = tested on: CDC42BPB; conditions: read-out: apparent Kd; compound concentrations:100 nM and 1000 nM (sheet 'Samples'); n = 1
# [5] = tested on: CDKL5; conditions: read-out: apparent Kd; compound concentrations:100 nM and 1000 nM (sheet 'Samples'); n = 1
# [6] = tested on: GRK6; conditions: read-out: apparent Kd; compound concentrations:100 nM and 1000 nM (sheet 'Samples'); n = 1
# [7] = tested on: LATS1; conditions: read-out: apparent Kd; compound concentrations:100 nM and 1000 nM (sheet 'Samples'); n = 1
# [8] = tested on: PKN1; conditions: read-out: apparent Kd; compound concentrations:100 nM and 1000 nM (sheet 'Samples'); n = 1
# [9] = tested on: PKN2; conditions: read-out: apparent Kd; compound concentrations:100 nM and 1000 nM (sheet 'Samples'); n = 1
# [10] = tested on: PKN3; conditions: read-out: apparent Kd; compound concentrations:100 nM and 1000 nM (sheet 'Samples'); n = 1
# [11] = tested on: PRKAA1; conditions: read-out: apparent Kd; compound concentrations:100 nM and 1000 nM (sheet 'Samples'); n = 1
# [12] = tested on: PRKACA; conditions: read-out: apparent Kd; compound concentrations:100 nM and 1000 nM (sheet 'Samples'); n = 1
# [13] = tested on: PRKACB; conditions: read-out: apparent Kd; compound concentrations:100 nM and 1000 nM (sheet 'Samples'); n = 1
# [14] = tested on: PRKAG1; conditions: read-out: apparent Kd; compound concentrations:100 nM and 1000 nM (sheet 'Samples'); n = 1
# [15] = tested on: PRKAG2; conditions: read-out: apparent Kd; compound concentrations:100 nM and 1000 nM (sheet 'Samples'); n = 1
# [16] = tested on: PRKCA; conditions: read-out: apparent Kd; compound concentrations:100 nM and 1000 nM (sheet 'Samples'); n = 1
# [17] = tested on: PRKCD; conditions: read-out: apparent Kd; compound concentrations:100 nM and 1000 nM (sheet 'Samples'); n = 1
# [18] = tested on: PRKG1; conditions: read-out: apparent Kd; compound concentrations:100 nM and 1000 nM (sheet 'Samples'); n = 1
# [19] = tested on: PRKX;PRKY; conditions: read-out: apparent Kd; compound concentrations:100 nM and 1000 nM (sheet 'Samples'); n = 1
# [20] = tested on: ROCK1; conditions: read-out: apparent Kd; compound concentrations:100 nM and 1000 nM (sheet 'Samples'); n = 1
# [21] = tested on: ROCK2; conditions: read-out: apparent Kd; compound concentrations:100 nM and 1000 nM (sheet 'Samples'); n = 1
# [22] = tested on: RPS6KA5; conditions: read-out: apparent Kd; compound concentrations:100 nM and 1000 nM (sheet 'Samples'); n = 1
# [23] = tested on: RPS6KB1; conditions: read-out: apparent Kd; compound concentrations:100 nM and 1000 nM (sheet 'Samples'); n = 1
# [24] = tested on: MAPK11; conditions: read-out: apparent Kd; compound concentrations: 100 nM and 1000 nM (sheet 'Samples'), CATDS: 0.59050582210334401; n = 1
# [25] = tested on: MAPK14; conditions: read-out: apparent Kd, compound concentrations: 100 nM and 1000 nM (sheet 'Samples'), n = 1
# [26] = tested on: MAPKAPK2; conditions: read-out: apparent Kd, compound concentrations: 100 nM and 1000 nM (sheet 'Samples'), n = 1
# [27] = tested on: GAK; conditions: read-out: apparent Kd; compound concentrations: 100 nM and 1000 nM (sheet 'Samples'), CATDS: 0.13668141663723599; n = 1
# [28] = tested on: MAPK10; conditions: read-out: apparent Kd; compound concentrations: 100 nM and 1000 nM (sheet 'Samples'), CATDS: 0.12548752602980501; n = 1
# [29] = tested on: MAPK9; conditions: read-out: apparent Kd; compound concentrations: 100 nM and 1000 nM (sheet 'Samples'), CATDS: 0.107953199944472; n = 1
# [30] = tested on: NQO1; conditions: read-out: apparent Kd; compound concentrations: 100 nM and 1000 nM (sheet 'Samples'), CATDS: 8.60735929712554E-2; n = 1
# [31] = tested on: TNIK; conditions: read-out: apparent Kd; compound concentrations: 100 nM and 1000 nM (sheet 'Samples'), CATDS: 0.13491621958450101; n = 1
compound,measurement,setting,value
C/C(=C1/SC(NCc2cccs2)=NC1=O)c1ccc2ncccc2c1 [RO4607009-000],potency estimated from few doses,[1],2260 nM
same,potency estimated from few doses,"[2]; compound concentrations: 100 nM and 1000 nM (sheet 'Samples'), CATDS: 0.67827085462466996",701 nM
COc1ccc(C[C@@H](CN)NC(=O)c2cc(Br)c(-c3ccnc4[nH]ccc34)s2)cc1.COc1ccc(C[C@@H](CN)NC(=O)c2cc(Br)c(-c3ccnc4[nH]ccc34)s2)cc1.Cl.Cl [GSK1389063A],potency estimated from few doses,[3],757 nM
same,potency estimated from few doses,[4],80.7 nM
same,potency estimated from few doses,[2]; compound concentrations:100 nM and 1000 nM (sheet 'Samples'),21.2 nM
same,potency estimated from few doses,[5],1370 nM
same,potency estimated from few doses,[6],93 nM
same,potency estimated from few doses,[7],287 nM
same,potency estimated from few doses,[8],339 nM
same,potency estimated from few doses,[9],897 nM
same,potency estimated from few doses,[10],921 nM
same,potency estimated from few doses,[11],1570 nM
same,potency estimated from few doses,[12],11.7 nM
same,potency estimated from few doses,[13],23.5 nM
same,potency estimated from few doses,[14],976 nM
same,potency estimated from few doses,[15],863 nM
same,potency estimated from few doses,[16],2340 nM
same,potency estimated from few doses,[17],1750 nM
same,potency estimated from few doses,[18],27.3 nM
same,potency estimated from few doses,[19],127 nM
same,potency estimated from few doses,[20],17.9 nM
same,potency estimated from few doses,[21],21.5 nM
same,potency estimated from few doses,[22],899 nM
same,potency estimated from few doses,[23],130 nM
Nc1c(C(=O)c2cccc(-c3ccc[n+]([O-])c3)c2)cnn1-c1ccc(F)cc1F [RO1166259-000],potency estimated from few doses,"[2]; compound concentrations: 100 nM and 1000 nM (sheet 'Samples'), CATDS: 0.14684216194917399",1410 nM
same,potency estimated from few doses,[24],10.2 nM
same,potency estimated from few doses,[25]; CATDS: 0.223513912329704,100 nM
same,potency estimated from few doses,[26]; CATDS: 0.33085096444850498,31.2 nM
N#Cc1ccc2c(-c3ccnc(NC4CC4)n3)c(-c3ccc(F)cc3)nn2c1 [GW561436X],potency estimated from few doses,"[2]; compound concentrations: 100 nM and 1000 nM (sheet 'Samples'), CATDS: 0.104980182660456",1180 nM
same,potency estimated from few doses,[27],650 nM
same,potency estimated from few doses,[28],775 nM
same,potency estimated from few doses,[25]; CATDS: 0.192952593667473,356 nM
same,potency estimated from few doses,[29],1100 nM
same,potency estimated from few doses,[26]; CATDS: 0.17502946768032501,417 nM
same,potency estimated from few doses,[30],2220 nM
same,potency estimated from few doses,[31],667 nM
